Source: PubChem BioAssay (National Center for Advancing Translational Sciences (NCATS))
TrxR1 substrate: substrates of rat thioredoxin reductase 1; Potency, µM (series often up to 114 µM), for inactives: top-dose activity change, negative = substrate turnover; AID 588456; O89049; 0.01% of 390,000 active; purified TrxR1 substrate turnover, NADPH consumption readout; further: potency means the concentration at half of the fitted maximal effect; nearly all actives have a fitted effect of over 50% in size
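Rat TrxR1, dispensed at 90 nM, was prereduced with 400 uM NADPH (final) for 5 min at ~22 deg C, then incubated with compound 15 min before 400 uM selenite. A first-read NADPH fluorescence drop versus no-compound background flagged substrates.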
rTrxR1 inhibitor: rat TrxR1 inhibition; Potency, µM (doses to about 114 µM), without a hit: at the top dose activity change, negative = inhibition, actives largely listed as inhibitors; AID 588453; O89049; 1% of 390,000 active; recombinant rTrxR1, NADPH fluorescence consumption, selenite substrate; further: potency means the concentration at half of the fitted maximal effect; nearly all actives have a fitted effect of over 65% in size
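Rat TrxR1 (90 nM in the dispensed reagent) was pre-reduced with 400 uM NADPH for 5 min at room temperature, then incubated with compound for 15 min. After 400 uM selenite was added, NADPH fluorescence (Ex 340/Em 450 nm) was followed for 8 min.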
PI4K2A block: blocks human PI4K2A kinase activity. Q9BTU6. purified PI4K2A, ADP-Glo luminescence, 1 h; active compounds read low. activity change, negative = inhibition, % at 76.9 µM. 0.13% of 420,000 active; in the data active means activity change below about -50%; inconclusive means mostly about -30% to -49%;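 further: -100% = wells without enzyme as full effect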
Target sequence (Q9BTU6 whole entry, looked up): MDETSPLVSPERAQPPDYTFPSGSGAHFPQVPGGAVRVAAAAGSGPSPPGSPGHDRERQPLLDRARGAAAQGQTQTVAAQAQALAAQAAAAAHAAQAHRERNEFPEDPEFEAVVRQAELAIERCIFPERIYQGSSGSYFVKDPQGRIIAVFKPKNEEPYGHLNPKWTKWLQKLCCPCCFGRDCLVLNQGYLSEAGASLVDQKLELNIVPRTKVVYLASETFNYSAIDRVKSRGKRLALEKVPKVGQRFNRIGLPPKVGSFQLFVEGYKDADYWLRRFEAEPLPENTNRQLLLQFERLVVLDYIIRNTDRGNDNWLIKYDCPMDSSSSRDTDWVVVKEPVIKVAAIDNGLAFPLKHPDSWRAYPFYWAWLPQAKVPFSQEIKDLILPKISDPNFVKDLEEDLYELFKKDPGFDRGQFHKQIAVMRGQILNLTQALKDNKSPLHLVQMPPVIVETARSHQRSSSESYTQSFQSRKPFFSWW
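Compounds are screened against recombinant PI4K2A using PI as substrate and ATP, the latter dispensed at 300 microM. Reactions run one hour at ambient temperature before ADP-Glo detection; full inhibition defined by wells lacking enzyme.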
Giardia killer: kills Giardia lamblia; AID 540267; activity change, % at 7.66 µM, hits read low; 0.15% of 340,000 active; Giardia lamblia trophozoite viability; in the data active means activity change below about -80%; inconclusive means between about -30% and that limit;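 further: parasites exposed to compound for two days anaerobically before the ATP read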
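ATP-content bioluminescence gauges trophozoite survival. Cells (100/well) receive compound and incubate anaerobically for 48 hrs at 37 deg C; detection reagent follows for 15-30 min at room temperature.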
GALK inhibitor: blocks human galactokinase activity | Purified GALK, Kinase-Glo residual ATP luminescence | Potency, µM (top dose mostly 57.5 µM), for the others: top-dose activity change, negative = inhibition, actives largely listed as inhibitors | 0.007% of 270,000 active | AID 1868; further: potency means the concentration at half of the fitted maximal effect
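Galactose (100 uM) and ATP (35 uM) were turned over by 5 nM GALK for 1 h at RT. Kinase-Glo Plus then converted the remaining ATP into a luminescent signal.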
FBPA coupling cs: inhibits coupling enzyme system, counter-screen for aldolase hits. coupling enzyme system counterscreen, AmpLite Red fluorescence. activity change, negative = inhibition, % at 58.2 µM, hits read low. 0.67% of 290,000 active. AID 2472; in the data active means activity change below about -30%
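First, compound is pin-transferred into glyceraldehyde-3-phosphate coupling-enzyme reagent at 57.5 uM final and held 10 min at RT. Next, substrate, coupling system and AmpLite Red are added. After 20 min RT, fluorescence (525/598 nm) is read.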
The depositor's hits bear a star; i = inactive; ? = inconclusive; . = not tested or not shown; [ ] = remark or other dose. An excerpt weighted towards active compounds, which were near 1.5% of everything screened. Unless noted, the call rests on the fitted dose curve; in most records, active means well fitted curve in the direction sought with a large enough effect; inconclusive means small, poorly fitted or top-dose-only effect, or another doubt; inactive means no such curve, though single readings can be large; an effect the other way counts as inactive or inconclusive. Unless noted, on the % scale 0 is the no-effect control and ±100 the full control effect.

SMILES	TrxR1 substrate	rTrxR1 inhibitor	PI4K2A block	Giardia killer	GALK inhibitor	FBPA coupling cs
COc1ccc(C(=O)CSc2nnc(-c3ccco3)n2CC2CCCO2)cc1 (centres undefined)	-6%	?	3	-17	1%	1
COC(=O)c1ccc(Cl)cc1NC(=O)/C=C/c1ccc(C)o1	10%[57.1 µM]	-11%[57.1 µM]	8	15	1%	-3
O=C(Nc1cccc(-c2nc3ccccc3o2)c1)c1ccc(-c2ccc(Br)cc2)o1	35%	11%	5	.	.	.
CCOc1ccc2nc(Cl)c(C3CC(c4ccc(C)cc4)=NN3C(=O)CCCC(=O)O)cc2c1 (centres undefined)	-1%	-28%	-8	.	.	.
CCOC(=O)C1=C(C)NC(=S)NC1c1ccc(-c2cccc(Cl)c2C)o1 (centres undefined)	9%	22µM*	-2	5	3%	0
S=C(Nc1ccc2nsnc2c1)NC1CCCCC1	-6%	?	?	-3	-2%	-67*
Clc1ccc(CSc2nc3ccncc3[nH]2)cc1	11%[57.1 µM]	19%[57.1 µM]	-15	?	4%	-12
Cc1nc2ccccn2c1C(=O)N/N=C/c1ccc([N+](=O)[O-])o1	-12%[57.1 µM]	?	-2	-86*	11%	-3
C#CCOCCOCCOCCNc1nc(N2CCN(C(=O)[C@H](CCCCN)n3cc(C(N)CC(C)C)nn3)CC2)nc(N2CCN(C(=O)[C@H](CCC(=O)O)n3cc(C(N)[C@H](C)CC)nn3)CC2)n1 (some centres undefined)	10%	18µM*	-3	37	0%	6
COc1ccc(OC)c(NC(=O)c2c(NCc3cccs3)sc3c2CCCCC3)c1	0%[57.1 µM]	?	-5	.	.	.
CC(C)c1ccc(CN(C(=O)c2ccco2)C2CCS(=O)(=O)C2)cc1 (centres undefined)	1%[57.1 µM]	12%[57.1 µM]	1	-3	7%	2
CCCN(CCC(=O)Nc1ccccc1F)CC1CC1	-2%	-3%	7	1	-1%	1
COc1cc(/C=C2/N=C(C3CCCCC3)OC2=O)cc(OC)c1OC	4%	?	-1	15	-5%	0
COC(=O)c1ccc(C2C(C#N)=C(N)Oc3cc(N)ccc32)cc1 (centres undefined)	-2%	1%	-1	10	3%	-1
CCCSc1nc(O)c(C(c2ccc(OC)c(O)c2)c2c(O)nc(SCCC)n(C)c2=O)c(=O)n1C	9%[57.1 µM]	11µM*	-16	15	1%	17
CC(=O)c1ccc(NC(=S)NCCc2ccc(S(N)(=O)=O)cc2)cc1	-12%[57.1 µM]	13%[57.1 µM]	18	-2	10%	3
O=C(Nc1nc2cc3c(cc2s1)OCCO3)c1ccc([N+](=O)[O-])o1	7%	15%	-2	-89*	-4%	.
C=C1NN(Cc2ccccc2)C(=O)N1c1ccc(OCc2ccccc2)cc1	-2%	0%	.	.	.	.
CCN1CCOC(=O)C1CC(=O)Nc1ccc(Br)cc1 (centres undefined)	7%[11.4 µM]	71µM*	4	.	.	.
CCN(CC)c1nc(N)nc(NS(=O)(=O)c2ccc(Cl)cc2)n1	-3%	-14%	4	-1	3%	-33*
COc1cccc(/C=C/c2nc(C#N)c(N3CCC(C(N)=O)CC3)o2)c1	i	79µM*	-4	.	.	.
Cc1ccc(-c2nc(CS(=O)(=O)CC(=O)N3CCN(C)CC3)c(C)o2)cc1	1%	18%	-3	7	3%	.
CN(Cc1ccncc1)C1CC(=O)N(c2ccc(Cl)cc2)C1=O (centres undefined)	-9%	13%[57.1 µM]	5	-2	2%	2
COc1cccc(NC2=C(NCCO)C(=O)c3ccccc3C2=O)c1	-7%	6%	-28	12	1%	-30*
O=C(CSc1nnc(-c2ccccn2)n1Cc1ccco1)c1ccc(Cl)cc1	-3%	?	-2	-16	1%	0
SMILES	TrxR1 substrate	rTrxR1 inhibitor	PI4K2A block	Giardia killer	GALK inhibitor	FBPA coupling cs
O=C(CSc1nnc(NC(=O)C2CC(=O)N(c3ccc(F)cc3)C2)s1)NCc1ccco1 (centres undefined)	7%	32µM*	-10	26	5%	3
O=C(NCCN1C(=O)C2C3C=CC(C3)C2C1=O)c1cc(Cl)cc(Cl)c1 (centres undefined)	.	.	-1	.	.	.
Cn1cccc1C=NNC(=O)c1cc(-c2ccc(Cl)cc2)n[nH]1	.	.	-3	.	.	.
Cc1cc(O)c(C(C)C)cc1N=Cc1cc([N+](=O)[O-])ccc1O	-16%	-27%	-1	14	.	-28
CS(=O)(=O)n1nc(-c2ccc(Cl)cc2)nc1N	9%[11.4 µM]	13%[11.4 µM]	2	-3	7%	-7
O=C(/C(Br)=C/Nc1cc(Cl)ccc1Cl)C(F)(F)F	-7%	40µM*	3	0	0%	0
CC(=NNC(=S)N1CCC1)c1ccccn1	-5%	7.1µM*	-60*	1	.	.
Oc1ccc(/C=N/N2CCOCC2)c(O)c1O	8%[57.1 µM]	2%[57.1 µM]	-1	-7	8%	-48*
Cc1sccc1Br	.	.	2	.	.	.
O=C(OCC(=O)c1cccs1)c1ccccc1	9%	11%	-8	-11	9%	-4
CC(C)OCCCn1c(=S)[nH]c2ccc(N3CCOCC3)cc2c1=O	18%	0%	5	8	2%	-44*
O=C(CC(Cl)(Cl)Cl)N1CCN(/[N+]([O-])=N/Oc2ccc([N+](=O)[O-])cc2[N+](=O)[O-])CC1	-2%	?	.	.	.	.
O=C(COc1ccccc1C(=O)OCC(=O)Nc1cccc2ccccc12)Nc1ccc(Br)cc1	-5%	3%	.	.	.	.
CCC(=O)N(C1=C(NC(C)C)C(=O)c2ccccc2C1=O)C(C)C	-3%	21%	-15	-3	-1%	-34*
COc1ccccc1N1C(=O)CC(Nc2ccc(N3CCOCC3)cc2)C1=O (centres undefined)	6%[57.1 µM]	7.9µM*	-21	27	3%	-23
COCCOC(=O)c1[nH]c2c(c1C)C(=O)C(C(=O)OC)C(C)C2 (centres undefined)	-4%	6%	-4	-16	1%	-36*
CCOC(=O)c1c(C)oc2c1c1c(c3ccccc32)OCN(Cc2ccccn2)C1	5%	?	7	2	-3%	-37*
O=C1c2ccccc2-c2c1cccc2C(=O)N1CCN(C(=O)c2ccco2)CC1	9%	32µM*	-3	1	0%	0
Cn1c2ccccc2c2c(C(=O)NCc3ccco3)cn(C3CCCCC3)c(=O)c21	23%	20µM*	-16	-26	-1%	-5
Cc1cccc(NC2=C(NCCO)C(=O)c3ccccc3C2=O)c1	6%	37%[57.1 µM]	?	-20	6%	-35*
O=[N+]([O-])c1c(NCCO)cc(N2CCC3(CC2)OCCO3)c2nonc12	-17%	-7%	0	2	1%	-21
Cc1ccc(/C=C/c2nc3ccccc3[nH]2)cc1	22%[57.1 µM]	12%[57.1 µM]	-67*	.	.	.
Cc1nc([N+](=O)[O-])cn1CC(O)c1ccc2c(c1)OCCO2 (centres undefined)	-3%	12%	.	.	.	.
N#CC1=C(N)SC(N)=C(C#N)C1c1ccoc1	.	.	.	.	-2%	-39*
